# Measured values: the OligoGym collection
# Biological target: SPATA2
# Assay: pooled miR-30 sensor sort-seq; sequence = guide strand
# Conditions: shRNA
# Further: reference of the scale not given here.
row,Sequence,sensor-assay potency score (higher = more potent)
1,TTGTCCTTCACTTGTGAGTGGA,-0.193
2,TGGAACTGCACGTACTTCCGAA,-0.761
3,TTGTGAGTGGATTTCTAGCATC,-1.52
4,TCATAGAACTGGATCAGCCGGA,0.651
5,TTGATGTAGCCCTTGGAGCTGG,-0.512
6,TTGACAGTACAGTAAGAGGGGC,-0.34
7,TGAGACTTTTGAACACTGGGTG,0.544
8,TCTGAGCAGCCACACATCCGGC,-1.47
9,TGAGTGGATTTCTAGCATCTGC,-1.11
10,TCTTCCAGTAATGTCGACTTGA,0.423
11,TCACTCTTTTTGTAGCAGGGGT,-0.679

# Biological target: SPATA5L1
# Assay: as above
# Conditions: shRNA
row,Sequence,sensor-assay potency score (higher = more potent)
1,TTGCTTGTCGAAATATCTGAGA,-0.878
2,TGATCTTATCTAATCTTCCAGG,-0.767
3,TTATCTAATCTTCCAGGTCGTA,-0.899
4,TTCTTGAACATCACATCCTGTC,-0.27
5,TTGAACATCACATCCTGTCTTG,0.227
6,AAAAACTTCTTGAAACTCCTGT,1.07
7,TAGATGATCTTATCTAATCTTC,-0.209
8,TTAACTTCAGTTTTACATCTTC,0.121
9,TATCTAATCTTCCAGGTCGTAA,-0.994
10,TAATCTTCCAGGTCGTAACAAA,-1.18
11,TTCTGAATCTCCAACAAACGGT,-0.635
12,TTGTCTTAAGTCCAACACCATC,-1.76

# Biological target: SPATS2L
# Assay: as above
# Conditions: shRNA
row,Sequence,sensor-assay potency score (higher = more potent)
1,TTCTTCTTTAACTTTATCCATT,-1.35
2,TATATTCTGATTGACACTCTTT,0.138
3,TTGGTTAGAAGATCCATTCTGC,0.635
4,TTGATCTTCTTCACGGAACTAT,-0.0493
5,TTGTTGGGAACAACTGATCTAA,-0.513
6,TATTGTTCTTCTTTTTTCCTGT,0.296
7,TTGTCTTTAGCATCTTTGTTGC,-0.548
8,TTGAATTGCACTGCCATCCACA,0.0707
9,TTCGTTAGCAGAATCTGTGGAC,0.593
10,TTCATTATTGCTTTTGTTGGGA,0.203
11,TATCTAGTTAGAGAAACGGTGC,-0.565
12,TTTAGAACTTGAATTGCACTGC,0.683

# Biological target: SPESP1
# Assay: as above
# Conditions: shRNA
row,Sequence,sensor-assay potency score (higher = more potent)
1,TAGATTTTTTCTCACGACCTGG,-0.569
2,TTAATTTATGTTCTGCTGCTGC,-0.241
3,TTTTATTACTTGTTCGTCCTAC,0.295
4,TTTCTATCGCAGTTTCACCTGA,-0.0302
5,TAGATCTAGAATTACACAGCAT,-0.409
